Source: PubChem BioAssay
TbREL1 primary: TbREL1 RNA ligase inhibitors, primary screen, biochemical, FRET fluorescence; RNA-editing ligase 1, mitochondrial (Trypanosoma brucei brucei), P86926; inhibition, % at 9.66 µM; AID 1117264, 2014; TbREL1 RNA ligation; 0.49% of 89,000 active;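 active = inhibition above the mean inhibition across all screened compounds plus 3 SD, cut at about 11% in these data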;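 note: 0% = plate median of test wells and 100% = NSC42067 control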
Target sequence (P86926 whole entry, looked up): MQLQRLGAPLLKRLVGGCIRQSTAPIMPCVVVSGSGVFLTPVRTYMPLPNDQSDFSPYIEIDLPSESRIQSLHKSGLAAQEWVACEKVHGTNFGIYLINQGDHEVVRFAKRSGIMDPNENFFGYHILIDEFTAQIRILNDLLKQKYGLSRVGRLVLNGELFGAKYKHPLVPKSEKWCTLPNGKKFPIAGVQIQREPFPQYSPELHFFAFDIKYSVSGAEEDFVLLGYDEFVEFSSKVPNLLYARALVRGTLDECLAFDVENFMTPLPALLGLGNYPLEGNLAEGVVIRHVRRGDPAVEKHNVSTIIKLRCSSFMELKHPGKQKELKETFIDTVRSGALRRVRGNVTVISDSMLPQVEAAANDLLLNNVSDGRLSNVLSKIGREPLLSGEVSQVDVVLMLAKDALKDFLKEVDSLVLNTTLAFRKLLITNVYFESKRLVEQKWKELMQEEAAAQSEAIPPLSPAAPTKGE
TbREL1 conf: TbREL1 RNA ligase inhibitors, confirmation, biochemical, FRET fluorescence, triplicate; TbREL1 RNA ligation; 37% of 390 active; inhibition, % at 9.66 µM; shares compounds with TbREL1 primary;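 active = mean inhibition across replicates above a set limit taken from the earlier primary screen, cut at about 11% in these data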;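 note: 0% = REL1 with substrate and DMSO and 100% = REL1 plus control inhibitor NSC42067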
Active calls of the source: *. Only a selection was taken, and hits are over-represented in it overall.

SMILES	TbREL1 primary	others
CCCC1CCC2(CC1)CCC2OC(=S)Nc1ccccc1Cl (stereo not drawn)	-2
C(=C\c1ccccc1)/CSc1nnc(COc2ccccc2)n1Cc1ccco1	1
Oc1ccc(Nc2ccccc2F)c2cccnc12	17*	TbREL1 conf=-9
Nc1ccc2c(c1)OCCOCCOCCOCCOCCO2	14*	TbREL1 conf=4
Cc1ccccc1N(C)C(=O)CN1CCN(c2nc(-c3ccccc3)cs2)CC1	-6
O=C(c1ccc(-c2ccccc2)cc1)N1CCC(C(=O)N2CCCC2)CC1	3
CC(=O)N1CCCN(C(=O)CCn2nnc3ccccc32)CC1	-3
C[C@@H]1C[C@H]2O[C@@H]2/C=C\C=C\C(=O)Cc2cc(O)cc(O)c2C(=O)O1	-1
CCCC1CCC2(CCCN2CCOC(=S)Nc2cccc(Cl)c2)CC1 (stereo not drawn)	-1
COC(=O)c1ccc(Cn2cc([N+](=O)[O-])cn2)cc1	3
COc1ccc(-n2c(SCC(=O)Nc3cccc4ccccc34)nnc2-c2ccco2)cc1	-1
COc1cccc(C2c3c(ncn(-c4ccccc4)c3=N)Oc3ccc4ccccc4c32)c1 (stereo not drawn)	5
Cc1onc(-c2ccccc2)c1-c1n[nH]c(=S)n1-c1ccccc1	26*	TbREL1 conf=-1
O=C(Nc1ccc(C(=O)NN2C(=O)c3ccccc3C2=O)cc1)c1ccccc1	0
Cn1cccc1CC(=O)NN=Cc1cccc(F)c1	1
COc1nc(OC)nc(N2CCC(C(=O)NCc3ccccc3OC)CC2)n1	1
O=C(O)c1ccccc1-c1noc(-c2ccccc2F)n1	13*	TbREL1 conf=4
NC(COCc1ccccc1)c1csc(Nc2ccc(C(F)(F)F)cn2)n1 (stereo not drawn)	9
O=C(O)c1ccc(-n2nc(-c3ccccc3O)nc2-c2ccccc2O)cc1	1
CC(C)c1cc(C(=O)NCc2ccco2)no1	0
CC(=O)/C(N=Nc1ccc(C(=O)O)cc1[N+](=O)[O-])=C(\C)O	12*	TbREL1 conf=8
Cc1ccc(NC(=S)NNC(=O)CSc2nc3sc4c(c3c(=O)n2-c2ccccc2)CCCC4)cc1	-8
Cc1onc(C(=O)N2CCN(C(c3ccc(Cl)cc3)c3ccc(Cl)cc3)CC2)c1[N+](=O)[O-]	-2
CCCC1S/C(=N/N=C/c2ccco2)NC1=O (stereo not drawn)	2
O=C(Nc1ccc(C(F)(F)F)cc1)OC1CC2CC1[C@H]1CCCCN1[C@H]2Cc1ccccc1 (stereo partly drawn)	5
SMILES	TbREL1 primary	others
COc1ccc(-n2nnc3c(=O)n(CC(=O)N4CCCC4)cnc32)cc1	2
Cc1ccc(NC(=O)c2ccc(CS(=O)(=O)Cc3ccccc3C)o2)cc1C	-3
CN(C)C(=O)COc1ccc(C(=O)/C=C/c2cccnc2)cc1	8
COc1cc(-c2oc3cc(O)cc(O)c3c(=O)c2O[C@@H]2O[C@H](COC3O[C@@H](C)[C@H](O)[C@@H](O)[C@H]3O)[C@@H](O)[C@H](O)[C@H]2O)ccc1O (stereo partly drawn)	-4
Cc1ccc(C)c(NC(=O)CN(C)C(=O)Cc2ccccc2)c1	-1
Cc1cc(NS(=O)(=O)c2ccc(NC(=O)CSc3nc4sc(C)c(C)c4c(=O)n3Cc3ccco3)cc2)nc(C)n1	-1
COc1ccccc1NC(=S)OCCN1CCCC12CCC(c1ccccc1)CC2 (stereo not drawn)	1
O=C(CN1C(=O)CCSc2ccccc21)Nc1cccc(Cl)c1F	-2
N#C/C(=C/c1cccc(O)c1)C(=O)NCc1ccc(Cl)cc1	4
O=C(Nc1ccc(Cl)cc1)Nc1ccccc1C(=O)N1CCCC1	1
Cc1ccc(OCc2nnc(SCC(=O)Nc3ccc(S(=O)(=O)Nc4cc(C)nc(C)n4)cc3)n2Cc2ccco2)cc1	6
Oc1cc2c(cc1O)[C@H]1c3ccc(O)c(O)c3OC[C@@]1(O)C2	21*	TbREL1 conf=62*
COc1ccc(C2C(C(=O)NCc3ccccn3)c3cc(OC)c(OC)cc3C(=O)N2C)cc1 (stereo not drawn)	-1
O=C(Nc1c(-c2ccccc2)nc2ncccn12)c1ccccc1	-1
Cc1ccccc1CN1CCCCC(NC(=O)c2ccc(F)cc2F)C1=O (stereo not drawn)	5
Nc1cccc(Nc2ccccc2)c1	-2
CC(=O)c1ccc(Nc2ccc(-c3ccccc3F)nn2)cc1	13*	TbREL1 conf=3
CC(=O)N1CCN(S(=O)(=O)c2ccc3c(c2)oc(=O)n3C)CC1	4
Cc1ccc2c(n1)sc1c(-c3ccc(Br)cc3)c(C#N)c(N)nc12	-1
O=C(CSc1nc2ccccc2o1)NN=C/C=C/c1ccccc1	3
O=[N+]([O-])c1ccc(N2CCCC2)cc1NC1CC1	0
COc1ccc(C(=O)NN)cc1COc1ccc(Br)cc1	6
CCCCC[C@@H](C)N1C[C@@H](COCc2ccccc2)Oc2cc(N3CC[C@@H](N(C)C)C3)ccc2S1(=O)=O	14*	TbREL1 conf=4
CC1CN(c2ccnc3cc(Cl)ccc23)CCN1C(=O)c1ccc(Cl)cc1 (stereo not drawn)	7
C#CCOCCOCCOCCNc1nc(N2CCN(C(=O)[C@H]([C@@H](C)CC)n3cc([C@@H](N)Cc4ccc(O)cc4)nn3)CC2)nc(N2CCN(C(=O)[C@H]([C@@H](C)CC)n3cc([C@@H](N)Cc4ccc(O)cc4)nn3)CC2)n1	9
SMILES	TbREL1 primary	others
O=S(=O)(c1cccc2cccnc12)N1CCC(c2cn3ccccc3n2)CC1	4
Nc1ccc(Br)c[n+]1Cc1cccc2cccnc12	12*	TbREL1 conf=8
CCC(C)CNC(=O)c1oc(=O)c2ccccc2c1-c1ccc(C)cc1 (stereo not drawn)	0
O=C(NN1C(=O)/C(=C/C=C/c2ccco2)SC1=S)c1ccccc1O	86*
O=Nc1c(O)n(Cc2ccccc2)c2ccccc12	-1
O=C(NCc1ccccc1CN1CCCC1)C1CCN(C(=O)c2ccc(Cl)cc2)CC1	2
COC(=O)C1=C(C)N(Cc2ccc(C(F)(F)F)cc2)C(=NCc2ccccc2C(F)(F)F)NC1c1ccccc1 (stereo not drawn)	13*	TbREL1 conf=14*
COc1ccc(C[C@H]2CN3C(=NC[C@@H]3C(C)C)N2C[C@H](C)NC(=O)c2ccc(C)c(Br)c2)cc1	13*	TbREL1 conf=20*
Cc1cc(N2CCCN(C)CC2)n2nc(C)nc2n1	3
C[C@H]1[C@@H](NC(=O)C2CCC2)CC[C@@]23CCCN2C(=O)CCC[C@@H]13	2
COC(=O)C1=C(C)N(c2ccccc2)C(=S)NC1c1ccccc1C(F)(F)F (stereo not drawn)	-5
C=CCn1c(Cc2cccs2)nnc1SCC(=O)Nc1cccc2ccccc12	2
CC(C)COc1ccc(-c2csc(N3CCC(C(N)=O)CC3)n2)cc1	-2
CC(C)c1cc(C(=O)NCCc2ccccc2)no1	11*	TbREL1 conf=1
O=C(NC1CCC1)O[C@H]1CC[C@@]23CCCN2C(=O)CCC[C@H]3C1	4
Oc1ccc(/C=N/N(Cc2ccccc2)c2ccccc2)c(O)c1O	-4
CCC(C)N(C(=O)CSc1nnc(-c2cccnc2)n1C1CCCCC1)C(C)CC (stereo not drawn)	-3
Cc1ccc(C)c(NC(=O)c2cccc3c2-c2ccccc2C3=O)c1	2
C=CCN1C(=O)[C@H](CC(=O)N2CCSCC2)[C@@]2(C(=O)OCC)CCCC=C12	-2
